We go through seven compounds from PubChem BioAssay (Tox21).

Values without a mark were called inactive. Records with an inconclusive call do not appear. The source made the active and inactive calls. Unless noted, the call rests on the fitted dose curve; in most records, active means well fitted curve in the direction sought with a large enough effect in the repeat runs; inconclusive means weak or mixed curves; inactive means no such curve, though single readings can be large; an effect the other way counts as inactive or inconclusive.

For test [1], the target named is Estrogen receptor beta (Homo sapiens) (UniProt Q92731). In words: qHTS assay to identify small molecule agonists of the estrogen receptor beta (ER-beta) signaling pathway (AID 1259377; active means well fitted activation curve with a large enough effect in the signal ratio in the repeat runs, not every such curve was filed as active; the % refers to the signal ratio). Put shortly: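 HEK293T ER-beta-UAS-bla; 2% charcoal-stripped FBS; cells pre-incubated 6 hr, compound 16 hr, 37C/5% CO2; LiveBLAzer B/G FRET substrate 2 h RT; fluorescence intensity read.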
(In general: qHTS replaces the single test concentration by a dilution series.)

Test [2] shares this target. The test is described as follows: qHTS assay to identify small molecule antagonists of the estrogen receptor beta (ER-beta) signaling pathway (AID 1259378; active means well fitted inhibition curve with a large enough effect in the signal ratio in the repeat runs, not every such curve was filed as active; the % refers to the signal ratio). The procedure, abridged:
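Antagonist mode: compounds added to beta-lactamase reporter HEK293T ER-beta-UAS cells stimulated with E2 (1nM final), 16 hr at 37C. LiveBLAzer B/G FRET substrate, 2 hours room temperature, fluorescence read-out.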

The nature of test [3]: qHTS assay to identify small molecule agonists of the androgen receptor (AR) signaling pathway in the presence of an antagonist - cell viability counter screen (AID 1259379). Further: nearly all actives have a fitted effect of over 25% in size. Further: potency means the concentration at half of the fitted maximal effect. Put shortly: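 MDA-kb2 human breast carcinoma cells (stable MMTV-luciferase, AR/GR responsive) were seeded 3,000 cells/well, pre-incubated 5 hr at 37C without CO2, then given 3.0uM nilutamide and compounds at 15 concentrations for 16 hr. Viability was read by CellTiter-Fluor fluorescence.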

The nature of test [4]: qHTS assay to identify small molecule agonists of the estrogen receptor beta (ER-beta) signaling pathway - cell viability counter screen (AID 1259380). Further: nearly all actives have a fitted effect of over 30% in size. Further: potency means the concentration at half of the fitted maximal effect. Put shortly: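 ER-beta-UAS-bla HEK293T cells in medium with 2% charcoal-stripped FBS were preincubated 6 hr at 37C, dosed with compound in DMSO for 16 hr, then after the bla read, CellTiter-Glo was added for 30 min at room temperature; luminescence recorded.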

Test [5] has as its target Androgen receptor (Homo sapiens) (UniProt P10275). In words: qHTS assay to identify small molecule agonists of the androgen receptor (AR) signaling pathway in the presence of an antagonist (AID 1259381; calls by dose curve; further: nearly all actives have a fitted effect of over 15% in size). Put shortly: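 MDA-kb2 human breast carcinoma cells carrying an MMTV-luciferase reporter (AR- and GR-responsive) were treated with compounds at 15 concentrations plus 3.0uM final nilutamide for 16hr at 37C without CO2; luminescence was read after ONE-Glo addition.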

Test [6] has as its target Estrogen receptor (Homo sapiens) (UniProt P03372). The test is described as follows: qHTS assay to identify small molecule agonists of the estrogen receptor alpha (ER-alpha) signaling pathway in the presence of an antagonist (AID 1259383; calls by dose curve; further: top concentration of the series differs between compounds; nearly all actives have a fitted effect of over 15% in size). The procedure, abridged:
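VM7Luc4E2 cells (endogenous full-length ER-alpha, 4×ERE-luciferase) were precultured 5 days in phenol red-free medium with 10% charcoal-stripped FBS, given 10.0nM ICI-182,780 (final), then treated with compounds at 15 concentrations for 22hr at 37C; luminescence read with ONE-Glo.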

A short description of test [7]: qHTS assay to identify small molecule agonists or antagonists of the thyroid stimulating hormone receptor (TSHR) signaling pathway - wild type cell line counter screen (AID 1259384; calls by dose curve). The procedure, abridged:
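Counter screen in untransfected Hek293: compounds (15-point titration, triplicate) plus phosphodiesterase inhibitor Ro20-1724 added after 18 h plating; 30 min RT. Intracellular cAMP via competitive d2/cryptate immunoassay, 1 h incubation.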

The target of test [8] is Thyrotropin receptor (Homo sapiens) (UniProt P16473). In words: qHTS assay to identify small molecule antagonists of the thyroid stimulating hormone receptor (TSHR) signaling pathway (AID 1259385; calls by dose curve; further: nearly all actives have a fitted effect of over 20% in size). Put shortly:
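Antagonist mode: compound-treated TSHR-expressing HEK293 cells were stimulated with 1.5 ng/mL TSH (final) in presence of Ro20-1724 for 30 min at RT. HTRF cAMP detection after 1 h; each compound tested at 15 concentrations, triplicate.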

The nature of test [9]: qHTS assay to identify small molecule agonists of the estrogen receptor alpha (ER-alpha) signaling pathway in the presence of an antagonist - cell viability counter screen (AID 1259386).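 Further: cells exposed to compounds for 22 h at 37 °C before the viability read; nearly all actives have a fitted effect of over 30% in size.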 Further: potency means the concentration at half of the fitted maximal effect. Put shortly: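 VM7Luc4E2 cells (endogenous full-length ER-alpha, 4×ERE-luciferase) were held 5 days in phenol red-free medium with 10% charcoal-stripped FBS, plated, then given 10.0nM ICI-182,780 and compounds at 15 concentrations for 22hr at 37C; viability read by CellTiter-Fluor fluorescence.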

For test [10], the target named is Progesterone receptor (Homo sapiens) (UniProt P06401). The test is described as follows: qHTS assay to identify small molecule agonists of the progesterone receptor (PR) signaling pathway (AID 1346784; calls by dose curve; further: nearly all actives have a fitted effect of over 30% in size). The procedure, abridged:
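Beta-lactamase reporter read-out: after 16 hr compound treatment at 37C and a further 2 hr at room temperature with LiveBLAzer B/G FRET substrate, fluorescence was measured in PR-UAS-bla HEK 293T cells grown in 2% charcoal-stripped serum.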

For test [11] the target is unchanged. The test is described as follows: qHTS assay to identify small molecule antagonists of the progesterone receptor (PR) signaling pathway (AID 1346795; active means well fitted inhibition curve with a large enough effect in the signal ratio in the repeat runs, not every such curve was filed as active; the % refers to the signal ratio). Put shortly:
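Read-out is fluorescence from the LiveBLAzer B/G FRET substrate, cleaved by a UAS-controlled beta-lactamase in PR-UAS-bla HEK293T cells after 16 hr exposure to compound plus 1 nM promegestone (final), followed by 2 hr at room temperature.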

Test [12] can be described thus: qHTS assay to identify small molecule antagonists of the progesterone receptor (PR) signaling pathway - cell viability counter screen (AID 1346798). Further: series mostly up to about 92 µM; nearly all actives have a fitted effect of over 50% in size. Put shortly: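 HEK293T PR-UAS-bla, 2% charcoal-stripped FBS; 4 hr pre-plate; cpd + R5020, 16 h 37C; LiveBLAzer read first; then CellTiter-Glo 30 min RT, luminescence.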
Test [13] can be described thus: qHTS assay to identify small molecule agonists of the progesterone receptor (PR) signaling pathway - cell viability counter screen (AID 1346799; calls by dose curve; further: nearly all actives have a fitted effect of over 45% in size). The procedure, abridged: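 Luminescence from CellTiter-Glo, added after the beta-lactamase FRET read in the same wells, gave cytotoxicity in PR-UAS-bla HEK293T cells treated with compounds for 16 hr at 37C.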
A short description of test [14]: qHTS assay to identify small molecule antagonists of the TGF-beta/Smad signaling pathway - cell viability counter screen (AID 1346824). Further: nearly all actives have a fitted effect of over 50% in size. The procedure, abridged: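 Cytotoxicity counter-screen run in the same wells as the beta-lactamase Smad reporter read: CellTiter-Glo luminescence after 30 min at room temperature. HEK 293T SBE-bla cells had 5 hr compound exposure at 37 C with TGF-beta1 (0.25 ng/mL stock).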

The nature of test [15]: qHTS assay to identify small molecule agonists of the TGF-beta/Smad signaling pathway - cell viability counter screen (AID 1346829). Further: top concentration of the series differs between compounds; nearly all actives have a fitted effect of over 45% in size. The procedure, abridged: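 Luminescence from CellTiter-Glo, read after a 30 min room-temperature incubation, gives cell viability of SBE-bla HEK 293T cells treated 5 hr with compounds at 37 C.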
Test [16] is described as follows: qHTS assay to identify small molecule agonists of the TGF-beta/Smad signaling pathway (AID 1346859; active means well fitted activation curve with a large enough effect in the signal ratio in the repeat runs, not every such curve was filed as active; the % refers to the signal ratio; further: series mostly up to about 77 µM). The procedure, abridged:
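SBE-bla HEK 293T, 4,000 cells/well, plated o/n; cpd in DMSO, 5 hr, 37 C/5% CO2; B/G FRET substrate 2 hr RT; ex 405, em 460/530 nm.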

In test [17] the target is Thyrotropin-releasing hormone receptor (Homo sapiens) (UniProt P34981). The test is described as follows: qHTS assay to identify small molecule antagonists of the thyrotropin-releasing hormone receptor (TRHR) signaling pathway (AID 1346877; active means well fitted inhibition curve with a large enough effect in the repeat runs, not every such curve was filed as active; further: series mostly up to about 51 µM). Put shortly:
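TRHR-expressing HEK293 cells were seeded, cultured 18 h at 37 °C, then loaded with calcium dye for 2 h. Compounds were pre-incubated 5 min at room temperature before 1 nM TRH (final) was added, and kinetic fluorescence was recorded for 3 min.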

Test [18] has the same target. The test is described as follows: qHTS assay to identify small molecule agonists of the thyrotropin-releasing hormone receptor (TRHR) signaling pathway (AID 1346891; calls by dose curve; further: series mostly up to about 58 µM). The procedure, abridged:
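Intracellular calcium rise, read as fluorescence every second for 3 min, served as the agonist signal in dye-loaded HEK293 cells expressing TRHR; each compound ran at 15 concentrations in triplicate.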

Test [19] in a line: qHTS assay to identify small molecule antagonists of the estrogen receptor beta (ER-beta) signaling pathway - cell viability counter screen (AID 1259382).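 Further: HEK293T cells carrying ER-beta-UAS-bla reporter stimulated with estradiol; series mostly up to about 92 µM; nearly all actives have a fitted effect of over 55% in size.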 The procedure, abridged: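 ER-beta-UAS-bla HEK293T cells (2,000/well, 2% charcoal-stripped FBS) were pre-incubated 6 hr at 37C, then given compound plus 1nM final 17-beta-estradiol for 16 hr. Viability was read in the same wells by CellTiter-Glo luminescence after 30 min at room temperature.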

Test [20] can be described thus: Human pregnane X receptor (PXR) small molecule agonists, qHTS cell viability counter screen (AID 1346977). Further: nearly all actives have a fitted effect of over 50% in size. Put shortly: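 PXR-Luc HepG2, 2,000 cells/well, 5% charcoal-stripped FBS; 5hr settle; cpd 24hr, 37C/5% CO2; CellTiter-Fluor at 23hr, read 1hr later (fluorescence).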

Thyrotropin receptor (Homo sapiens), sequence (P16473 whole entry, looked up): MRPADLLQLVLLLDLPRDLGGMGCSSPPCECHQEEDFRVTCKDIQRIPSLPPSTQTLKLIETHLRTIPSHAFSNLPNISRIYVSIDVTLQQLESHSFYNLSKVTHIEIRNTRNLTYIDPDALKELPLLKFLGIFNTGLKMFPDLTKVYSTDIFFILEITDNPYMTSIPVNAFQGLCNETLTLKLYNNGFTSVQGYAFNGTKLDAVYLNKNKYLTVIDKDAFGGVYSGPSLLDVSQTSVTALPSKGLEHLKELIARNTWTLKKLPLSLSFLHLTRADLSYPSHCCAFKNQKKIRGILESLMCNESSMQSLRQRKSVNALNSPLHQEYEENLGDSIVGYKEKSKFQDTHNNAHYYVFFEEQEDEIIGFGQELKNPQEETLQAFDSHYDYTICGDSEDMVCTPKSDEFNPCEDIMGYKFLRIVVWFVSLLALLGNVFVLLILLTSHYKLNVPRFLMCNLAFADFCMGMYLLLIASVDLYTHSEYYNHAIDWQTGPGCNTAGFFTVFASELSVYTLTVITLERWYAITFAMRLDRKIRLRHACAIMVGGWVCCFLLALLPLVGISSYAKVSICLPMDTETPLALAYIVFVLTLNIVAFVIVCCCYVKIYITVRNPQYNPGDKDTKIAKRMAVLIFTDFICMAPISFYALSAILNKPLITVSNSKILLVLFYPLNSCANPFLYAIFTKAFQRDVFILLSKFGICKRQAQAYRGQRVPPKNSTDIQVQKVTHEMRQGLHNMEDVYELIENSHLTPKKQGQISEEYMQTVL
Progesterone receptor (Homo sapiens), sequence (P06401 whole entry, looked up): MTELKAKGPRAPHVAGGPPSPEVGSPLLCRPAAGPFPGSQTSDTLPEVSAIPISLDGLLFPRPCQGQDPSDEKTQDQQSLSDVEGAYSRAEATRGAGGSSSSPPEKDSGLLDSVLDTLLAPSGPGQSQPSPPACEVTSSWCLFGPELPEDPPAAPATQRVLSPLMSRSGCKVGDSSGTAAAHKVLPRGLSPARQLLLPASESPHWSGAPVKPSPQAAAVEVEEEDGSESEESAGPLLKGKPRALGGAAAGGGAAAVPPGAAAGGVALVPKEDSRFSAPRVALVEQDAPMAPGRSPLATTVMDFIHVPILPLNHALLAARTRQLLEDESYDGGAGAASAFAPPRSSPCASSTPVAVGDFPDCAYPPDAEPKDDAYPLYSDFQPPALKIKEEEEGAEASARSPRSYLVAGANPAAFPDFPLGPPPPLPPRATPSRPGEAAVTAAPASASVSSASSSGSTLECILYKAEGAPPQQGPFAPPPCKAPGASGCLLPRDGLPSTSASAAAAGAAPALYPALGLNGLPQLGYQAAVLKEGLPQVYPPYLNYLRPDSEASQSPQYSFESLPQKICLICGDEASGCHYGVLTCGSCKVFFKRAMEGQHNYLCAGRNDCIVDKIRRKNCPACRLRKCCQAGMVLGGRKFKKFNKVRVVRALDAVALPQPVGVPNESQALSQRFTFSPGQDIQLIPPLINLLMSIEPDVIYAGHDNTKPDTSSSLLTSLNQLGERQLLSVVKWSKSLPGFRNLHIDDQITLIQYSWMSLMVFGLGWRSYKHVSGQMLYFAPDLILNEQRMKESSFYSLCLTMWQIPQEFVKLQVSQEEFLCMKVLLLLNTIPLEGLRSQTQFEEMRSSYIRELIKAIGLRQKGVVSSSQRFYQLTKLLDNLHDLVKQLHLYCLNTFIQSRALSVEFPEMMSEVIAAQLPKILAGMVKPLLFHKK
Estrogen receptor (Homo sapiens), sequence (P03372 whole entry, looked up): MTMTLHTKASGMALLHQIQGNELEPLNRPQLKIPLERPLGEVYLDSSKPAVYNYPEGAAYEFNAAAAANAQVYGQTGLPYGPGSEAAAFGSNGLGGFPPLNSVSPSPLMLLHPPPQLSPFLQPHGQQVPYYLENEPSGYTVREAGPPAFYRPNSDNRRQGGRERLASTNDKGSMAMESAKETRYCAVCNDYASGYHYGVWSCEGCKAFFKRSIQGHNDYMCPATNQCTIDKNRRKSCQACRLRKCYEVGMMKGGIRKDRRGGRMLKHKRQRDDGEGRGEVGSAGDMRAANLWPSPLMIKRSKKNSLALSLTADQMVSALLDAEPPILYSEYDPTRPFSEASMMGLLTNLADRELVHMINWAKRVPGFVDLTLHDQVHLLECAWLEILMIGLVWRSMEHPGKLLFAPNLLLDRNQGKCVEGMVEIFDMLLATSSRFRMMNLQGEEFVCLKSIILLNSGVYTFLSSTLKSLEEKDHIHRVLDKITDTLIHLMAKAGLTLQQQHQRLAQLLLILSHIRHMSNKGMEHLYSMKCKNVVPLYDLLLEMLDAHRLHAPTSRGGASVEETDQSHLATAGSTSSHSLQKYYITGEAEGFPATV
Thyrotropin-releasing hormone receptor (Homo sapiens), sequence (P34981 whole entry, looked up): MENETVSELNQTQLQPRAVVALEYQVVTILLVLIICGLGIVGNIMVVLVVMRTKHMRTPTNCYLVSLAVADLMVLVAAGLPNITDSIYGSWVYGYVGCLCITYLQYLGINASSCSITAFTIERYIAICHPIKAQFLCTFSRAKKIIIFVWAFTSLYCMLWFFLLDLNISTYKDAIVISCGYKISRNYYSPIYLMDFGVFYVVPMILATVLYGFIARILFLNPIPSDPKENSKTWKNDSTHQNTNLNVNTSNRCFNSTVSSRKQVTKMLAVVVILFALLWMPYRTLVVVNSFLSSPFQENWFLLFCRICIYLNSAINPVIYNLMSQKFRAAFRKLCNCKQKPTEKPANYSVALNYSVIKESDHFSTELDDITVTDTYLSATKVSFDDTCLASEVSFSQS
Androgen receptor (Homo sapiens), sequence (P10275 whole entry, looked up): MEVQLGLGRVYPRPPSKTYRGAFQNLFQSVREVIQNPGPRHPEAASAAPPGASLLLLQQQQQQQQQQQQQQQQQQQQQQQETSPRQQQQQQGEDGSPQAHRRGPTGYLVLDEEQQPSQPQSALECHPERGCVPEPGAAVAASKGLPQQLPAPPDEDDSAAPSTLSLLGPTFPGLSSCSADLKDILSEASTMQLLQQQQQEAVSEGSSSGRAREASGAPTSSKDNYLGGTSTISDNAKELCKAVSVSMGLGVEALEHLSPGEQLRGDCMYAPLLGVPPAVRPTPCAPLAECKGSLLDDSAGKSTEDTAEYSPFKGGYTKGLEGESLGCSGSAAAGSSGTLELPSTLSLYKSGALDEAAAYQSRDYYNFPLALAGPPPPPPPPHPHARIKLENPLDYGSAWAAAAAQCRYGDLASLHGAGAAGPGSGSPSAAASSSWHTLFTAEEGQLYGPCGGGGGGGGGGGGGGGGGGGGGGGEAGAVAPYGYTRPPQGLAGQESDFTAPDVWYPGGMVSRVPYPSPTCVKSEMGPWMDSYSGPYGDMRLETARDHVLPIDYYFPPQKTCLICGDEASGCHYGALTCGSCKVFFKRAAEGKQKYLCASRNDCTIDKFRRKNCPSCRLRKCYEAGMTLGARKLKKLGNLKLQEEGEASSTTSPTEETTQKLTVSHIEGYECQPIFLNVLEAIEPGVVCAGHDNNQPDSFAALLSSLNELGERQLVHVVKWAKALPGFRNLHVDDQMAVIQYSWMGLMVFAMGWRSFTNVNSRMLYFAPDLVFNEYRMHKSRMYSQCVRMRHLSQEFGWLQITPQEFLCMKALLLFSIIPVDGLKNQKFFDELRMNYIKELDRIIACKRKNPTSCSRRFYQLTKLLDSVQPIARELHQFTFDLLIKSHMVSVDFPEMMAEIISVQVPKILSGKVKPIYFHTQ
Estrogen receptor beta (Homo sapiens), sequence (Q92731 whole entry, looked up): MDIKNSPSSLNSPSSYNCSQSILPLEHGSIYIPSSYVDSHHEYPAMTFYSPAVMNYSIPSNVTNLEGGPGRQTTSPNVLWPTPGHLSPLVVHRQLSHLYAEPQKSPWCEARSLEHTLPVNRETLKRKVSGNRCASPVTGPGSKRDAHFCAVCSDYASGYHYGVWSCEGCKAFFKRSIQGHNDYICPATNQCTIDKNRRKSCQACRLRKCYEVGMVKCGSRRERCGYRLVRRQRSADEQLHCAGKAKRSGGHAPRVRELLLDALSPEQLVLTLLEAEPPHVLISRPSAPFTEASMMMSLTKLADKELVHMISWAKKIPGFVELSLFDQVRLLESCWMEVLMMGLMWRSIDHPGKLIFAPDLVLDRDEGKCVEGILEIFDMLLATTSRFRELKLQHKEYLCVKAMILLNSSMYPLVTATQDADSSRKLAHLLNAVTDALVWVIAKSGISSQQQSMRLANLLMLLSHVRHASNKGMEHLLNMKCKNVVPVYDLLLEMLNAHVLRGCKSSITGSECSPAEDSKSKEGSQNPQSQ

On to `O=C(O)Cc1ccccc1Nc1c(Cl)cccc1Cl`, for which the Potency entry in test [1], in test [2], in [3], in [6], in test [8] and in [9] was “inactive” each time. For the same compound, the Potency entry in test [10], in test [11], in test [12], in [13], in test [14] and in test [15] was “inactive” throughout. Moreover, the Potency entry in test [16] and in [17] was “inactive” throughout. Also, the Potency in [4] was 13.7 µM (active). In addition, the outcome in [5], in test [7] and in test [18] was inactive.

Turning to `CCCC[P+](C)(CCCC)CCCC`, the Potency entry in [1], in [2], in test [3], in test [4], in test [19] and in test [6] was “inactive” in each case. Moreover, the Potency result in [8], in [9], in test [10], in test [11], in test [12] and in [13] was “inactive” each time. Moreover, the Potency result in test [14], in test [15], in [16], in test [17] and in [20] was “inactive” throughout. Besides, the compound was classed as inactive in test [7] and in test [18].

In the case of `O=C1CCCCCCCCCCCCCCCO1`, the Potency result in [1], in [2], in test [3], in test [4], in [19] and in [6] was “inactive” each time. The Potency result in test [8], in [9], in test [10], in test [12], in test [13] and in test [14] was “inactive” each time. Further, the Potency entry in test [15], in [16], in test [17] and in test [20] was “inactive” in each case. Also, the outcome in test [7] and in [18] was inactive.

`CN(C)Cc1ccccc1O`: the Potency entry in test [1], in [2], in test [3], in test [19], in [6] and in test [8] was “inactive” in each case. Besides, the Potency entry in [10], in test [11], in test [12], in test [13], in [14] and in [15] was “inactive” in each case. Moreover, the Potency result in [16], in test [17] and in [20] was “inactive” each time. The result in test [5], in test [7] and in test [18] was inactive.

Turning to `Cc1cc(C(C)(C)C)c(O)c(C)c1Cn1c(=O)n(Cc2c(C)cc(C(C)(C)C)c(O)c2C)c(=O)n(Cc2c(C)cc(C(C)(C)C)c(O)c2C)c1=O`, the Potency result in test [1], in [2], in test [3], in test [4], in [19] and in test [6] was “inactive” in each case. The Potency entry in [8], in test [9], in test [12], in test [15], in [16] and in [17] was “inactive” each time. Further, the Potency result in test [20] is “inactive”. Further, the compound was called inactive in test [7] and in test [18].

`CCO[Si](OCC)(OCC)OCC`: the Potency result in test [1], in [2], in test [3], in test [4], in test [6] and in [8] was “inactive” in each case. Further, the Potency entry in test [9], in [12], in test [13], in test [14], in test [15] and in test [16] was “inactive” each time. Also, the Potency entry in test [20] was “inactive”. The call in test [7] was inactive.

Take `Cc1ccc(N/N=c2\c(=O)cc/c(=N\Nc3ccc(S(=O)(=O)O)cc3)c2=O)c(C)c1`: the Potency result in test [1], in test [2], in test [4], in test [19], in test [6] and in test [8] was “inactive” each time. The Potency result in [10], in test [11], in test [12], in test [13], in [14] and in test [15] was “inactive” each time. Further, the Potency entry in [17] was “inactive”. The Potency in test [3] is 27.3 µM (active); in test [9] it was 34.4 µM (active). Moreover, the outcome in test [7] and in test [18] was inactive.
